Measured values as given in ChEMBL document CHEMBL3988442, “University of Dundee, Small-Polar-MMV Screening Library” (2021).
For some of these results: Measured potencies and affinities stand elsewhere.

How the values were obtained:
Parameters in all cases: scale not given: direction of the effect not stated beside the values
[1] = biological target: Protein translocase subunit SecA (Escherichia coli (strain K12)) (UniProt P10408); test: Assay to Identify E. coli SecA ATPase Inhibitors; type: functional; details: 30 µM
Sequence of Protein translocase subunit SecA (Escherichia coli (strain K12)) (P10408 whole entry): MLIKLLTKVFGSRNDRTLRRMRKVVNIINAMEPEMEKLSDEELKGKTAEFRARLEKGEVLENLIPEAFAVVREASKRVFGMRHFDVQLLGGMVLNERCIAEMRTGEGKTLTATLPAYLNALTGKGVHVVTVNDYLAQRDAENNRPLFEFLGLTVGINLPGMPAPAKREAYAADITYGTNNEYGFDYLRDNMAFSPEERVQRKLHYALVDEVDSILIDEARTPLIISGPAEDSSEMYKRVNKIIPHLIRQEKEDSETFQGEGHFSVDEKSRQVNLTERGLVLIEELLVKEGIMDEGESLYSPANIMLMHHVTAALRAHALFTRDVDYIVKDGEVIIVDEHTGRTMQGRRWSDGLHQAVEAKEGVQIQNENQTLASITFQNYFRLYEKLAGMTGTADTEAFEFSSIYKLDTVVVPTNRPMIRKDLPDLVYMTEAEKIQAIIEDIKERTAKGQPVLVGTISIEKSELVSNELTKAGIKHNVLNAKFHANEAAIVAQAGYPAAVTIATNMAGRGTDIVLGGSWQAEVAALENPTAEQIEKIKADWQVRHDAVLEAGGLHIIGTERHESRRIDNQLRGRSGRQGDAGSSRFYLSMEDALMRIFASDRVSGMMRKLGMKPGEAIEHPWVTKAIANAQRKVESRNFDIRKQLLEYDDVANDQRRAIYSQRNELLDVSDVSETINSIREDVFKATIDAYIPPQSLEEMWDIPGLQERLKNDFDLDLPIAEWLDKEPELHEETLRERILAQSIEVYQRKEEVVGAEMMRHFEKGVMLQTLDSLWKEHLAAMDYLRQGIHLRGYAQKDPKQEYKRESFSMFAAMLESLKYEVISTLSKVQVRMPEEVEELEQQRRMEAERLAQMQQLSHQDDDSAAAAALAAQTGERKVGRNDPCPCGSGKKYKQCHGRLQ

[2] = biological target: T1, Ubiquitin-activating enzyme e1, putative (Leishmania donovani (strain BPK282A1)) (UniProt E9BSI1); test: Leishmania donovani Ubiquitin Activating Enzyme (LdE1); type: functional; details: 30 µM
T1 sequence (whole entry): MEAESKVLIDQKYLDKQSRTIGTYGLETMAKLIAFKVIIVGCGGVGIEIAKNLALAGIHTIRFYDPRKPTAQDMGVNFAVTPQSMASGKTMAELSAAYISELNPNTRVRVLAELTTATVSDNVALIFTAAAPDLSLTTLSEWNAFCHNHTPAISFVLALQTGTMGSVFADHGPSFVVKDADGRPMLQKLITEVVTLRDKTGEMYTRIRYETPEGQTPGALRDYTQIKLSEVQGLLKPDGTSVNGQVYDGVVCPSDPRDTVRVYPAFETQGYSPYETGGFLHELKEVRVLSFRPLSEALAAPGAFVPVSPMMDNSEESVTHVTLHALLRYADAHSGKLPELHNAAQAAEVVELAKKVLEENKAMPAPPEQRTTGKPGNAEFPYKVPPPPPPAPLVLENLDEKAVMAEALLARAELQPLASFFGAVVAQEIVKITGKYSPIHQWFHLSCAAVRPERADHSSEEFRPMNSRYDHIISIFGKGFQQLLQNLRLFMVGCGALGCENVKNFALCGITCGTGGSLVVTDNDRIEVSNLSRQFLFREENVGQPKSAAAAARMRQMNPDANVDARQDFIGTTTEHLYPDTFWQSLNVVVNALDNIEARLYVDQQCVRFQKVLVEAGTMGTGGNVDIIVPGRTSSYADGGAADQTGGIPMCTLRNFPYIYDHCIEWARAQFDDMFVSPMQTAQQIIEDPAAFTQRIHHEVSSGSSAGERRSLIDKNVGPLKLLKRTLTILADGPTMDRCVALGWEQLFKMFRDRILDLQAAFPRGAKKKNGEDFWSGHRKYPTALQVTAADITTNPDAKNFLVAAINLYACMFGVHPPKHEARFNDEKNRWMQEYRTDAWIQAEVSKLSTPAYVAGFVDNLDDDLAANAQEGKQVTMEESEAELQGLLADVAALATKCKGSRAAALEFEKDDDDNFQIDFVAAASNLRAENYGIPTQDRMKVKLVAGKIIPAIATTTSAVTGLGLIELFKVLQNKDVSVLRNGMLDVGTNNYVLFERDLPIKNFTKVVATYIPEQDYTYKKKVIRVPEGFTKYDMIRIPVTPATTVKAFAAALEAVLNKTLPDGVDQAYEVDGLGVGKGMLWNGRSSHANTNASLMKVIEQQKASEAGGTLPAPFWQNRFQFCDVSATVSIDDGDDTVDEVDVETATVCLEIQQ

[3] = biological target: Sialic acid-binding Ig-like lectin 9 (Homo sapiens) (UniProt Q9Y336); test: Hs-Siglec9 ALPHAscreen SOP 20170721; details: 10 µM
Sequence of Sialic acid-binding Ig-like lectin 9 (Homo sapiens) (Q9Y336 whole entry): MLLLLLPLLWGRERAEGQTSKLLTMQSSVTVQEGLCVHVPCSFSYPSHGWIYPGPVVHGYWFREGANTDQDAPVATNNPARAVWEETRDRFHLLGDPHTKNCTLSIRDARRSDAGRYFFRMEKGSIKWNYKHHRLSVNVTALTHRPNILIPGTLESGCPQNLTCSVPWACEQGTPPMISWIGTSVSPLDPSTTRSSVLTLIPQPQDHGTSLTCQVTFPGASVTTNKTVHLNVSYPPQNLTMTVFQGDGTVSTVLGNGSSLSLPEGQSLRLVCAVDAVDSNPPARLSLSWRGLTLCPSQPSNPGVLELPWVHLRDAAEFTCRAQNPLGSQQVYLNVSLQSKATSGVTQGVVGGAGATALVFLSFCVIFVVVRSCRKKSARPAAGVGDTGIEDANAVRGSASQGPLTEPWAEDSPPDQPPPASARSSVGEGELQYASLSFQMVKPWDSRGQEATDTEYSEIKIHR

[4] = tested on: Trypanosoma cruzi; test: Trypanosoma cruzi phosphomannomutase and mannose-1-phosphate guanylyltransferase assay; type: functional; details: 10 µM
[5] = biological target: T2, Arginase-2, mitochondrial (Homo sapiens) (UniProt P78540); test: in vitro enzyme assay to detect the production of urea directly proportional to the activity of Arginase II; type: functional; details: 33.3 µM; note: in the data most compounds retested in dose-response had high values
T2 sequence (whole entry): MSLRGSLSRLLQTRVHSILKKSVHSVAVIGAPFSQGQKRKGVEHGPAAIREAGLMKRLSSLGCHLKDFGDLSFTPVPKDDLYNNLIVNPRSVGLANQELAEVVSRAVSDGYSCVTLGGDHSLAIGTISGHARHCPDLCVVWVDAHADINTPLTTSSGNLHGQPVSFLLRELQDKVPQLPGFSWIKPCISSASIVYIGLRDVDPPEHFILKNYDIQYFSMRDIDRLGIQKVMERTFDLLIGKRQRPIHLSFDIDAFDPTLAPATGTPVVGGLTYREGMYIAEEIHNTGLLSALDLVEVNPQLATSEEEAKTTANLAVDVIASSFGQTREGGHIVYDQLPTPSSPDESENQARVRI

[6] = biological target: T3, Proteasome subunit beta (Trypanosoma cruzi) (UniProt O96673); test: Trypanosoma cruzi proteasome chymotrypsin-like activity (TcProtChymo) assay.; note: in the data most compounds retested in dose-response had high values; type: functional; details: 9.37 µM
T3 sequence (whole entry): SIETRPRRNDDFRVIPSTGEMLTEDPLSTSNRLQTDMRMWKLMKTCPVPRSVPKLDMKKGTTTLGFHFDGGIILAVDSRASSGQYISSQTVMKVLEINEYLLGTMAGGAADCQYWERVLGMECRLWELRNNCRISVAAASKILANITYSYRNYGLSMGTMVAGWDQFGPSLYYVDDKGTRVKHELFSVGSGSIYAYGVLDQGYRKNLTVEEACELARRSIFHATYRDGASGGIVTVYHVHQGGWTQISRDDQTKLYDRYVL

[7] = organism: Homo sapiens; test: To identify inhibition of the IFN signalling (Jak-Stat) pathway via expression of an eGFP reporter gene under the control of an IFN-stimulated response element (ISRE) containing MxA promoter.; type: functional; details: 30 µM
[8] = biological target: T4, Tyrosyl-tRNA synthetase, putative (Trypanosoma cruzi (strain CL Brener)) (UniProt Q4DSP6); test: Trypanosoma cruzi tyrosyl tRNA synthetase (TcYRS) _High Tyrosine SOP; type: functional; details: 30 µM; note: in the data most compounds retested in dose-response had high values
T4 sequence (whole entry): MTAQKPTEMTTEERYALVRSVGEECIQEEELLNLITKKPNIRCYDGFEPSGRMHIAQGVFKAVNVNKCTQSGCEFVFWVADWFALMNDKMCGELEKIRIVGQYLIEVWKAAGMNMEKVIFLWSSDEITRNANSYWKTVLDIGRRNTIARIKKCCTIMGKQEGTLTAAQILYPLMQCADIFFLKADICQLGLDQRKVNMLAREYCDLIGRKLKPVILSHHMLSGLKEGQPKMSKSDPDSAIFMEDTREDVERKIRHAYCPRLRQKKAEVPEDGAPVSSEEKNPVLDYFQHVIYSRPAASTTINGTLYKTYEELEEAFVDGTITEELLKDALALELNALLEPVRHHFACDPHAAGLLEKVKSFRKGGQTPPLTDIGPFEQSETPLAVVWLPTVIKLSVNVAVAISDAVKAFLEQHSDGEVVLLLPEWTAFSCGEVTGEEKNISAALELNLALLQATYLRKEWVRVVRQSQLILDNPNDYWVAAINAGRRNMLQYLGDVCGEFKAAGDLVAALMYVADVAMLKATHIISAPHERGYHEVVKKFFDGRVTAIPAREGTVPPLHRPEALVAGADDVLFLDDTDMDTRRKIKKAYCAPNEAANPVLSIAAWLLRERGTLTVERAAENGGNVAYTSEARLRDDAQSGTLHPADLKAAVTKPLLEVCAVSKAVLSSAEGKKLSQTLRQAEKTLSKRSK

[9] = biological target: T4, Tyrosyl-tRNA synthetase, putative (Trypanosoma cruzi (strain CL Brener)); test: Trypanosoma cruzi tyrosyl tRNA synthetase (TcYRS) SOP; type: functional; details: 30 µM
[10] = biological target: Chromo domain-containing protein 1 (Saccharomyces cerevisiae (strain ATCC 204508 / S288c) (Baker's yeast)) (UniProt P32657); test: ScCHD-1 Enzyme Inhibition Assay; type: functional; details: 30 µM; note: in the data most compounds retested in dose-response had high values
Sequence of Chromo domain-containing protein 1 (Saccharomyces cerevisiae (strain ATCC 204508 / S288c) (Baker's yeast)) (P32657 whole entry, the tested form may be a part): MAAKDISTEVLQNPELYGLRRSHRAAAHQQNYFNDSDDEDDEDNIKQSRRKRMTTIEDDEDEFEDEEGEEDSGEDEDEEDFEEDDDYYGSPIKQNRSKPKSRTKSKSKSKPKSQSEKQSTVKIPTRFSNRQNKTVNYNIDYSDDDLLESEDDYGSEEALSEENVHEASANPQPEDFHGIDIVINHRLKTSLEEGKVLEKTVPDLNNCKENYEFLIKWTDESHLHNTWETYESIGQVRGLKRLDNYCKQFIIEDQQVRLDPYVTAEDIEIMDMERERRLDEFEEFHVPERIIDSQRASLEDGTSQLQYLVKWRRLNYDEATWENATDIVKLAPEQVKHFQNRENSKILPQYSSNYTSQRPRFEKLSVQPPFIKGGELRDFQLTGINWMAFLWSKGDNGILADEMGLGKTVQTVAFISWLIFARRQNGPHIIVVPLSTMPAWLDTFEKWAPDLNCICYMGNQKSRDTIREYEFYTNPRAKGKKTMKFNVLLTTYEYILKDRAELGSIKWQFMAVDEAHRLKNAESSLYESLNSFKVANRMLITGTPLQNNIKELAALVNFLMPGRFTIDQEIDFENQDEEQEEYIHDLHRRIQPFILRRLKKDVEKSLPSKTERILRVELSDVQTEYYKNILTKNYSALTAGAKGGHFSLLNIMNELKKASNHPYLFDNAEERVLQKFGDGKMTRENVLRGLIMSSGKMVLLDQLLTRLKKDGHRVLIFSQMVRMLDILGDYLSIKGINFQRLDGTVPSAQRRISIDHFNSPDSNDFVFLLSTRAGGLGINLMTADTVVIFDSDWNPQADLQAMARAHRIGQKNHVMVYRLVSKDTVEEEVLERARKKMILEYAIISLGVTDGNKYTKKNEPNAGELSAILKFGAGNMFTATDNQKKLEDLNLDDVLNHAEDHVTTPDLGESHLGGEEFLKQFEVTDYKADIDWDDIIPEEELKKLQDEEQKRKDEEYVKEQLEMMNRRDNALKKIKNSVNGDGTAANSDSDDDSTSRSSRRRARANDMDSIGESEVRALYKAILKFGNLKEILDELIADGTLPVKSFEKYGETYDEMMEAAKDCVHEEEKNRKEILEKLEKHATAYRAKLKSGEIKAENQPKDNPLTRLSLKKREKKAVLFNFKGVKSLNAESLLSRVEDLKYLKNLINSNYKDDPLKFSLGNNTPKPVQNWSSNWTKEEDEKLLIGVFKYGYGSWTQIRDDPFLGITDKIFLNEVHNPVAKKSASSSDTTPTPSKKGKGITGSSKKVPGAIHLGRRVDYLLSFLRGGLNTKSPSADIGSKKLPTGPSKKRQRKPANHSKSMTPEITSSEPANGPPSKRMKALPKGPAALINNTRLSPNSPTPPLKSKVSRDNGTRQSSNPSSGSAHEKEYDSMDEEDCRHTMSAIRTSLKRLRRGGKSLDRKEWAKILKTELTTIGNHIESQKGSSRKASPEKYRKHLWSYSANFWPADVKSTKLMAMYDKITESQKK

Compound	Percent Effect [1]	Percent Effect [2]	Percent Effect [3]	Percent Effect [4]	Percent Effect [5]	Percent Effect [6]	Percent Effect [7]	Percent Effect [8]	Percent Effect [9]	Percent Effect [10]
COc1cccc(-n2nnc(C(=O)N3CCN(C)CC3C)c2C)c1 (stereo not given)	1.69%	25.6%	-23.9%	6.1%	-2.46%	13.4%	27.9%	3.35%	22.9%	12.3%
Cc1cnn(CC2CCCCN2CCn2cncn2)c1 (stereo not given)	-1.55%	16%	-7.29%	-3.61%	4.88%	14.2%	5.08%	5.79%	7.69%	-6.72%
O=C(NCCc1cccnc1)N1CCCC1c1ccsc1 (stereo not given)	-6.89%	17.9%	-11.1%	5.73%	3.69%	6.74%	13.9%	5.26%	22.9%	-9.16%
O=C(NCC1CCSCC1)N(CCCO)C1CCc2ccccc21 (stereo not given)	-1.28%	8%	-4.32%	-4.02%	-3.1%	9.92%	11%	-0.526%	0%	-14.3%
COc1cc(S(=O)(=O)N2CCc3ccc(F)cc32)cc(C(=O)O)c1OC	-7.45%	10.7%	12.6%	-1.21%	0%	6.02%	4.5%	-3.68%	-5.13%	-15.2%
O=C1CC(c2ccccc2)C2(CCN(Cc3ccccn3)CC2)N1 (stereo not given)	0.295%	22.1%	-3.53%	-5.25%	3.2%	8.33%	18.5%	7.73%	15%	-9.1%
CS(=O)(=O)N1CCC[C@]2(C[C@@H](Oc3ncccc3F)CO2)C1	-5.48%	11.7%	-6.01%	-0.682%	4.05%	10.3%	-0.297%	12.1%	12.8%	1.06%
CCNC(=O)[C@@H]1C[C@@H](NC(=O)c2cccnc2O)CN1Cc1ccsc1	-5.31%	16.2%	11.3%	3.59%	17.1%	19.2%	2.29%	6.92%	21.9%	-4.37%
CS(=O)(=O)NCC1CCCN(C(=O)COCc2ccccc2)C1 (stereo not given)	-1.97%	15.4%	-3.29%	4.41%	6.56%	1.96%	17.6%	0.478%	20.5%	-5.38%
Cn1c(CN2CCCC2c2noc(C3CC3)n2)cc(=O)n(C)c1=O (stereo not given)	-8.17%	2.67%	-1.87%	-3.01%	-3.99%	5.85%	13.9%	0.526%	0%	-5.06%
CC(C)c1cc(N2CCN(c3ccc(O)cc3)CC2)n2nccc2n1	-0.0494%	5.41%	0.937%	-0.873%	5.25%	19.7%	0.905%	27.1%	34.1%	-3.77%
CCC(=O)N1CCC(O)(c2ncc(OC)nc2OC)CC1	-1.18%	9.33%	3.93%	-3.55%	3.1%	9.03%	8.31%	5.29%	7.5%	-17.1%
Cc1cccnc1CNCC1(O)CCCN(Cc2ccc(F)cc2)C1=O (stereo not given)	-5.67%	8.11%	19.1%	9.41%	29.7%	-0.514%	5.17%	15.4%	29.3%	-3.8%
COc1ccc(CNCc2ccnc(N3CCCCC3)c2)cc1OC	-2.73%	-2.56%	3.59%	4.22%	2.87%	-1.62%	25.8%	3.35%	1.21%	-2.92%
O=C1C[C@H]2[C@@H](CCN2C(=O)Cc2cccs2)N1Cc1cccnc1	-6.6%	9.09%	-0.0705%	-1.31%	-4.11%	13.7%	8.33%	6.76%	7.5%	-3.4%
CCc1[nH]ncc1C(=O)N1CCCC(n2nc(C)nc2C)C1 (stereo not given)	-6.31%	2.56%	-8.9%	11.9%	-1.23%	2.82%	7.13%	0.478%	8.43%	-10.4%
CCOCCN1CCCC(c2cc(C(N)=O)[nH]n2)C1 (stereo not given)	-1.61%	0%	5.24%	-4.22%	3.99%	8.06%	13.9%	3.68%	7.69%	-5.54%
CN(Cc1noc(C2CC2)n1)C1CCN(Cc2ccncc2)C1 (stereo not given)	-0.687%	20.5%	-22.8%	6.1%	7.38%	14.4%	12%	1.44%	22.9%	-9.5%
CC(CC#N)NC(=O)c1cc(Br)c2c(c1)OCCO2 (stereo not given)	-2.19%	-5.33%	-0.459%	-4.22%	3.1%	-1.61%	7.62%	0.526%	2.56%	-4.98%
CCn1c(Cn2cncn2)nnc1C1CCN(Cc2ccc(C)o2)CC1	-6.62%	5.41%	5.22%	3.78%	2.45%	9.07%	5.52%	4.79%	14.6%	-3.96%
O=c1[nH][nH]cc1-c1ccnc(NCCN2CCCC2)n1	3.78%	10.7%	-2.82%	-4.82%	-8.87%	7.38%	13.2%	-4.74%	-5.13%	-14.5%
O=C(O)c1csc(S(=O)(=O)Nc2cccc(OC(F)F)c2)c1	-5.06%	-7.69%	-2.43%	-1.03%	5.74%	8.11%	2.87%	-5.26%	1.21%	-6.19%
